# Source: ChEMBL document CHEMBL3988442, “University of Dundee, Small-Polar-MMV Screening Library” (2021)
# About 13,000 (27%) of roughly 48,000 compounds showed an effect of 50% or more. Some of the results follow.
# Tested on: Wolbachia pipientis
# Experiment: Anti-Wolbachia Cell-Based Screen
# Assay type: functional
# Parameters: scale not given: in the data most compounds retested in dose-response had high values
# Settings: 5 µM
row,Compound,Percent Effect [%]
1,COc1cc(F)c(NCc2nc3ccccc3n2C)cc1OC,108.7
2,Cc1nc(C)n(CCCNc2ncnc3onc(C)c23)n1,1.931
3,CCN(C(=O)c1nc2c(s1)CCCN2c1ccc(C)nn1)C(C)C,87.32
4,Fc1cccc(-c2nnn3c2COC(CNCc2cccs2)C3)c1.O=C(O)C(F)(F)F (centres undefined),3.148
5,O=c1n(CCNc2cccc3ccccc23)nc2ccccn12,88.07
6,O=C1CCCCN1CCC(=O)N1CCCCC1c1ccc(F)cc1 (centres undefined),-7.872
7,OCCOc1ccc(NCc2cc(F)cc3cccnc23)cn1,-4.55
8,O=C1NCCN1C1CCN(c2ccnc(-c3ccccc3)n2)CC1,10.01
9,COc1cccc(CC(=O)N2CCc3ncnc(NCCO)c3CC2)c1,-0.2896
10,COC(=O)c1cccc(S(=O)(=O)N2CSCC2C(=O)N(C)C2CC2)c1 (centres undefined),-20.06
11,Cn1cc(C2CCCN2C(=O)COC2CCCCC2)cn1 (centres undefined),-3.38
12,CN1CCN(C[C@@H]2OC[C@H]3CN(Cc4cccc(F)c4)CC[C@H]32)CC1.O=C(O)C(F)(F)F.O=C(O)C(F)(F)F.O=C(O)C(F)(F)F,-7.407
13,CNc1cnc(CC2COCCN(Cc3cccc(C)n3)C2)cn1 (centres undefined),107
14,CSc1ccccc1C(=O)N(C)C1CCCN(CCc2ccccc2)C1 (centres undefined),-4.554
15,O[C@@H]1C[C@@H](c2nc(Cc3ccccc3)no2)N(CC2CC2)C1,3.423
16,O=C(c1cccnc1)N1CCOC(CCCc2ccccc2)C1 (centres undefined),4.666
17,COC(=O)c1cccc(C(=O)N2CCN(c3ccc(Cl)cc3)CC2)n1,100.8
18,Cc1nc(C(=O)N2C[C@@H]3CN(S(C)(=O)=O)CCO[C@@H]3C2)cs1,-14.32
19,CN(CC1(O)CCCC1)C(=O)c1cccc(Nc2cnccn2)c1,136.4
20,CCc1nc(CN2CCCN(C(=O)COC)CC2)cs1,6.894
21,NC(=O)N1CCCN(C2CCc3ccc(F)cc32)CC1 (centres undefined),-19.72
22,O=C(NCc1ccc(OCC2CC2)nc1)Nc1c(F)cccc1F,-3.933
23,N#Cc1ccccc1CN1C[C@H]2CC[C@@H]1CN(C(=O)c1cccnc1)C2,-5.944
24,CN(Cc1nc(Cc2cccc(C(F)(F)F)c2)no1)CC1CCCCO1 (centres undefined),99.9
25,COc1ccc(SC(C)C(=O)N2CCC(C(N)=O)CC2)cc1 (centres undefined),-1.042
26,O=C(COC1CCCC1)NC(C(=O)Nc1cc[nH]n1)c1ccccc1 (centres undefined),-15.76
27,COCCN1C(=O)CCC12CCCN(Cc1nccs1)CC2.O=C(O)C(F)(F)F (centres undefined),12.79

row,Compound,Percent Effect [%]
1,CC(NC(=O)C1CCN(S(N)(=O)=O)CC1)c1cccc(OC(F)F)c1 (centres undefined),6.374
2,O=c1c2cnc(N3CCCCC3)nc2ccn1-c1ccccc1F,37.48
3,COCCCNC1CCCN(c2ccc(C)nn2)C1 (centres undefined),22.77
4,c1ccc(CN2CCC(NCCSc3cnn[nH]3)C2)cc1 (centres undefined),-16.66
5,COc1ccnc(N(C)Cc2csc(C)n2)n1,-11.41
6,CCN1CCN(c2nc(O)cc(Cc3ccccc3F)n2)CC1,169.1
7,Cn1cc(CN2CCc3c(COCc4ccncc4)cncc3C2)cn1,11
8,CS(=O)(=O)N1CCn2c(C(=O)N3CCOCC3)cnc2C1,-13.12
9,Cn1nc(CN2CCCC2)c2c1CN(C(=O)c1ccncc1F)CC2,-1.138
10,CC(C)C(=O)N1CCC2(CC1)NC(=O)c1ccccc12.Cl,-14.83
11,O=S(=O)(N1CCOCC1)N1CCCC(c2ccccn2)C1 (centres undefined),113
12,COC[C@@]12CCO[C@@H]1CCN(C(=O)Cc1ccccc1F)C2,7.252
13,COc1coc(CN2CCCC3(CCC(=O)N(C4CC4)C3)C2)cc1=O (centres undefined),7.748
14,COCCN(C)c1ccc(NCc2cccnc2)nc1,-2.901
15,Cc1noc(C(C)C)c1C(=O)N1CCCN(Cc2cscn2)CC1,0.5158
16,O=C(N1CCCC1)N1CCO[C@H]2[C@@H](OCc3cccnc3)CC[C@@H]21.O=C(O)C(F)(F)F,-4.224
17,CC1COCCN1Cc1nc(Cc2ccccc2)no1 (centres undefined),106.6
18,Cc1ccccc1CNC(=O)CN1CCN(Cc2nccn2C)CC1,7.197
19,COC(CNC(=O)c1cn(C)nn1)c1ccccc1C (centres undefined),-14.48
20,Cc1ccc(N2CCCC(NCC(=O)Nc3cc(C)no3)C2)nn1 (centres undefined),8.409
21,Cc1nn(C)c(C)c1C1CCCN1C(=O)c1ccc(NC2CC2)nc1 (centres undefined),-8.845
22,CN(C)c1ccc(NC(=O)N2CCCC2c2ccsc2)cn1 (centres undefined),11.58
23,CNC(=O)c1cc(C)n(-c2ccccc2)n1,92.62
24,COC(=O)c1cccc(CNC(=O)c2cc(C(C)C)n(C)n2)c1,-2.718
25,O=C(OCc1ccccc1)N1CC[C@H]2CC(CO)O[C@@H]2C1 (some centres undefined),-8.669
26,Cc1ccoc1C(=O)N1C[C@@H]2COC[C@]2(CNS(C)(=O)=O)C1,15.9
27,CC(C)=CCC1(C(=O)O)CCCN(c2ccnc(C)n2)C1 (centres undefined),-9.118
